“And” between values parts separate entries of the source, which are not always exact repeats. Equal entries are not always repeated. Inconclusive results are not listed. Values without a mark were called inactive. Calls come from the whole dose curve; as a rule, active = well fitted curve in the direction sought with a large enough effect; inconclusive = small, poorly fitted or top-dose-only effect, or another doubt; inactive = no such curve, though single readings can be large or run the other way.
% is set by controls: 0 for no effect and ±100 for the full control effect.

The assay is described as follows: qHTS Assay for Identifying Gametocytocidal Compounds (AID 743244).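 Note: actives lower the fluorescent signal which means gametocytes are killed.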 To be noted: P. falciparum 3D7 stage III-V gametocytes, alamarBlue, 72 h; max response: active compounds read low. In short, it runs like this: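 P. falciparum 3D7 stage III–V gametocytes (20,000 cells/well) were exposed to compounds for 72 h at 37 °C, 5% CO2. AlamarBlue was then added for 24 h; decreased resorufin fluorescence (Ex 525/Em 598 nm) indicated loss of viability.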
A general note: In qHTS, concentration-response curves come from the screen itself.
Regarding `O=C(O)c1ccc(-c2c[nH]c3ccc(-c4ccccc4)cc23)cc1C1CCCC1`, the max response is 15.6%.

Take `Cc1cc2c(F)c(Oc3ncnn4cc(OC[C@@H](C)O)c(C)c34)ccc2[nH]1`: the max response is -5%.

For `C#Cc1cccc(Nc2ncnc3cc(OCCOC)c(OCCOC)cc23)c1`, the max response is 10.7% and -0.582%.

Consider `COCCNCCCn1c(C(=O)CF)c(-c2ccc(C)cc2)c2c(N)ncnc21`, for which the max response was -16.2%.

For `C[C@H](NC(=O)Cc1cc(F)cc(F)c1)C(=O)N[C@@H]1C(=O)N(C)c2ccccc2-c2ccccc21`, the max response was -14.2%.

For `Fc1ccc(Cl)cc1-c1nc(Nc2ccncc2)c2nccnc2n1`, the max response is -14.2%.

As for `COc1cc(Nc2ncc3c(n2)-c2ccc(Cl)cc2C(c2c(F)cccc2OC)=NC3)ccc1C(=O)O`, the max response was -8.12%.

As to `COc1cccc2cc(-c3nc(C4CCC(C(=O)O)CC4)n4ncnc(N)c34)[nH]c12` (centres undefined), the max response was -10.8%.

Consider `COc1cc(Oc2ccnc3cc(OC)c(OC)cc23)ccc1NC(=O)NC(C)c1nccs1` (centres undefined), for which the max response was 6.55%.

Take `C[C@]1(c2nc3c(C(N)=O)cccc3[nH]2)CCCN1`: the max response is 20.1%.

Regarding `CC(=O)NC(C)c1ccc(Oc2ccc(OC(C)C)cc2)cc1` (centres undefined), the max response is -4.97%.

For `COc1c(Cl)cc2c([nH]c3cnccc32)c1NC(=O)c1cccnc1C`, the max response is 20.9%.

Turning to `Cc1ccc(NC(=O)c2cccc(C(C)(C)C#N)c2)cc1Nc1ccc2ncn(C)c(=O)c2c1`, the max response was -12.3%.

Take `COc1nc(-c2ccc3c(c2)OCO3)n(-c2ccc(NC(=O)CSc3ccccc3)cc2)n1`: the max response was 6.75%.

The record behind these values is PubChem BioAssay (NCATS).
